Experimental data: PubChem BioAssay AID720485 (Milwaukee Institute for Drug Discovery, 2013)
This is one part of the list. Values without a mark were called inactive. Active and inactive are the calls of the source.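 The calls were made as follows: active = percent inhibition of 50% or more; inactive = the rest.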

System: Hepatitis C virus NS3 helicase
Test: HCV NS3 helicase inhibitors, retest, confirmation, biochemical, fluorescence polarization, ChemBridge library (AID 720485)
Conditions: NS3h binding to Cy5-dT15 DNA, at 100 µM, active compounds read high

SMILES	inhibition
Cc1ccc(C(=O)NCCNc2ccc([N+](=O)[O-])cc2)cc1	16.1%
O=c1c2c(nc3cc(-c4cccc(F)c4)[nH]n13)CCS2	41.5%
N#Cc1c(N)nc2sc(C(=O)Nc3ccccc3)c(N)c2c1-c1ccco1	4.44%
CCOc1ccc(C=C2C(=O)NC(=O)NC2=O)cc1Cl	16.1%
CCN(CC)c1ccc(NC(=O)/C(=C\c2ccccc2)NC(C)=O)cc1	23.5%
COc1cc(C=C2C(=O)NC(=O)NC2=O)ccc1OCCOc1ccc([N+](=O)[O-])cc1	2.33%
CCN(CC)c1ccc(C=C2C(=O)N(C)C(=O)N(C)C2=O)c(O)c1	12.9%
C=CCN1C(=O)/C(=C\c2cc(OC)c(O)c([N+](=O)[O-])c2)C(=O)NC1=S	37.2%
COc1cc(/C(O)=C(\C#N)c2nc3ccccc3n2C)cc(OC)c1OC	7.62%
COc1ccc(C(=O)Oc2ccc3oc(=O)cc(C)c3c2)cc1OC	0.212%
O=C(NC(=S)Nc1ccc(-c2nc3cc(Cl)ccc3o2)cc1)c1ccco1	11.8%
CC(C)(C)N1C(=O)NC(=O)C(=Cc2cccs2)C1=O	20.3%
COc1ccc(N2C(=O)C=CC2=O)c([N+](=O)[O-])c1	65.8% (active)
Cc1ccc(C(=O)C[n+]2cc(-c3ccccc3)n3c2CCCCC3)cc1	0.212%
O=C1NC(=O)C(=Cc2cc([N+](=O)[O-])cc(Br)c2O)C(=O)N1	19.3%
